Hits are enriched below; roughly 21% of the tested compounds scored in any of these assays.
Pf growth 96h: Primary qHTS for delayed death inhibitors of the malarial parasite plastid, 96 hour incubation. Potency, µM (highest dose often 28.7 µM), for inactives: at the top dose activity change, negative = inhibition, hits mostly inhibitors. 320,000 tested, 6.9% active. P. falciparum luciferase reporter growth, 96 h; also: potency is read from the fitted curve at half-maximal effect; % is scaled to controls: 0 for no effect and ±100 for the full control effect
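Two-generation exposure (96 h) targets delayed-death phenotype. Reporter parasites carrying integrated firefly luciferase, in red cells at 2% hematocrit and 0.05% parasitemia final, kept at 37 C, 5% CO2; luminescence loss indicates inhibition.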
Sm TGR block: qHTS Assay for the Inhibitors of Schistosoma Mansoni Peroxiredoxins; purified TGR, DTNB reduction, TNB absorbance 405 nm; 360,000 tested, 3% active; Potency, µM (titrated, usually from 114 µM), without a hit: at the top dose activity change, negative = inhibition, usual class: inhibitors; Schistosoma mansoni thioredoxin glutathione reductase (TGR), Q962Y6; also: potency is read from the fitted curve at half-maximal effect; % is scaled to controls: 0 for no effect and ±100 for the full control effect; nearly all actives have a fitted effect of over 60% in size
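Kinetic colorimetric format: TGR-catalysed, NADPH-driven DTNB reduction monitored via TNB absorbance. Enzyme dispensed at 20 nM; compound exposure 15 min at room temperature before reaction start.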
Pf growth 48h: Primary qHTS for delayed death inhibitors of the malarial parasite plastid, 48 hour incubation; P. falciparum luciferase growth in erythrocytes, 48 h; Potency, µM (highest dose often 28.7 µM), for inactives: at the top dose activity change, negative = inhibition, actives largely listed as inhibitors; 310,000 tested, 5.9% active; also: potency is read from the fitted curve at half-maximal effect; % is scaled to controls: 0 for no effect and ±100 for the full control effect
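Here the parasites carry a stable luciferase gene and grow inside erythrocytes in Albumax-based RPMI medium with compound for one erythrocytic cycle. Activity is scored as loss of luminescent signal.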
CHX counter: Cycloheximide Counterscreen for Small Molecule Inhibitors of Shiga Toxin; cell reporter, cycloheximide protein synthesis inhibition counterscreen; max response, %; 300,000 tested, 12% active; in the data active = max response mostly above about 13%, no sharp cut-off; inactive = mostly below about 14%; also: read at 38.3 µM for the half of the compounds with a filed dose; 0% is about no effect
NS1 inh: qHTS Assay for Inhibitors of Influenza NS1 Protein Function. Potency, µM (titrated, usually from 46.1 µM), for inactives: at the top dose activity, positive = more growth. 270,000 tested, 0.4% active; calls by dose curve; also: potency is read from the fitted curve at half-maximal effect; actives are rising curves; nearly all actives have a fitted effect of over 50% in size
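OD600 was taken as the measure of yeast growth restored by compound in an NS1-expressing S. cerevisiae strain. Cells had been washed out of glucose medium and diluted 1:100 into galactose -URA medium, pH 6.0.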
Shiga inhibitor: A qHTS for Small Molecule Inhibitors of Shiga Toxin; Vero cells, Shiga toxin protein synthesis inhibition reporter; inhibition, % at 38.7 µM; 290,000 tested, 9.2% active; AID 2315, 2010; in the data active = inhibition mostly above about 28%, no sharp cut-off; inactive = mostly below about 43%; also: 0% is about no effect
The depositor's hits bear a star; i = inactive; ? = inconclusive; . = no result shown. Unless noted, calls follow the shape of the dose curve; as a rule, active = well fitted curve in the direction sought with a large enough effect; inconclusive = small, poorly fitted or top-dose-only effect, or another doubt; inactive = no such curve, though single readings can be large; an effect the other way counts as inactive or inconclusive.

SMILES | Pf growth 96h | Sm TGR block | Pf growth 48h | CHX counter | NS1 inh | Shiga inhibitor
CCCN1CCC(=O)N(C(CSc2ccc(OC)cc2)CC(C)C)CC1 (stereo not drawn) | . | . | . | 43* | . | 53*
COc1ccc2cc(C(C)CO)ccc2c1 (stereo not drawn) | 15% | . | -2% | . | . | .
COCCn1c(C)cc(C(=O)COC(=O)c2cccc(O)c2)c1C | 306% | -2% | ? | -3 | -4% | -7
Cc1cc(NCCOCCO)n2ncc(-c3ccc(Cl)cc3)c2n1 | i | 2% | 444% | 23* | -66% | 74*
O=C(Nc1cc2c3c(c1)CC(=O)N3CCC2)c1ccco1 | 60% | -4% | 50% | . | . | .
O=C(N/N=C/C=C/c1ccccc1[N+](=O)[O-])c1ccncc1 | 46% | -2% | 46% | -4 | 7% | 6
COc1ccc(C(=O)Nc2cnc3ccccn3c2=O)cc1 | ? | -11% | 71% | 46* | -2% | 97*
Cc1cc(C)cc(Oc2cc(NC(=O)c3cn(C)nc3C)cc([N+](=O)[O-])c2)c1 | 8.3µM* | 9% | . | -9 | -8% | -10
NS(=O)(=O)c1ccc(N=Nc2ncccc2O)cc1 | . | . | . | . | 8% | .
CSc1ccc(CCNC(=O)CCc2c(C)nc3c(c(C)nn3-c3ccc(C)c(C)c3)c2C)cc1 | . | 10% | . | . | . | .
CCCN1CCC(=O)N(C(CSc2ccc(Br)cc2)CC(C)C)CC1 (stereo not drawn) | . | . | . | 36* | . | 89*
O=C(N/N=C/c1ccccc1)c1[nH]ncc1Br | -7% | -4% | 148% | 44* | . | 110*
Cc1ccc2[nH]c(CN3CCC(CO)(CC4CCCCO4)CC3)c(C)c2c1 (stereo not drawn) | ? | -14% | 9.3µM* | -3 | -3% | -2
CC(C)(C)S(=O)(=O)c1cnc(N2CCCCC2)nc1N | 80% | -2% | 16% | 19* | 3% | 25
CCN(CC)c1nc2c(S(=O)(=O)c3ccc(C)cc3)nnn2c2ccsc12 | . | 8% | . | . | . | .
Cc1ccc(N(Cc2ccccc2)C(=O)c2ccc(F)c(S(=O)(=O)N3CCOCC3)c2)cc1 | ? | 9% | ? | . | . | .
CC(C)OC(=O)Nc1ccc(-c2ccc(NC(=O)OC(C)C)cc2Cl)c(Cl)c1 | 0% | 6% | -9% | -1 | ? | -5
Cn1c(SCc2ccc(C#N)cc2)nnc1-c1ccccc1 | ? | 0% | -12% | -1 | -11% | -3
Cc1cc(C)nc(N/N=C/C=C/c2ccccc2)n1 | ? | -8% | 2% | 29* | -9% | 57*
CC1Oc2ccccc2C=C1/C=N/NC(=O)c1ccccc1 (stereo not drawn) | ? | -6% | 2.9µM* | 18 | -14% | 25
Cc1cccc(NC(=O)c2cccc(NC(=O)c3ccccc3)c2)n1 | 13µM* | 1% | 0% | -3 | -36% | 8
O=C(NC1CCCCC1)C(c1ccc(F)cc1)N(Cc1ccco1)C(=O)c1ccccn1 (stereo not drawn) | 43% | ? | ? | 2 | . | 26
O=C(CN1CCCC1)Nc1ccc(Br)cc1 | ? | 3% | 38% | 9 | . | 34
O=C(CSc1ccccc1)NCc1ccccn1 | ? | -5% | 18% | 12 | -4% | -8
COc1ccc2cc(-c3cc(C(=O)O)c4ccccc4n3)ccc2c1 | 44% | 2% | -32% | -7 | -71% | -32
SMILES | Pf growth 96h | Sm TGR block | Pf growth 48h | CHX counter | NS1 inh | Shiga inhibitor
Cc1nc(NC(=O)CSc2nnc(N)s2)c(Cl)cc1Cl | 4% | ? | 7% | 1 | . | -14
COc1cccc(-c2cc(C(=O)N3CCN(C(c4ccccc4)c4ccccc4)CC3)no2)c1 | 1.5µM* | 1% | 8.3µM* | 21 | 6% | 22
C=CCCN(C(C)C(=O)OC)S(=O)(=O)c1ccccc1Br (stereo not drawn) | . | . | . | -1 | . | -8
Nc1c(C(=O)O)cnc2c(-c3ccc(Cl)cc3)cnn12 | i | -7% | 124% | 27* | . | 91
COc1ccc(CCN2CCCC(CN(C)C(=O)c3cc(C)oc3C)C2)cc1 (stereo not drawn) | 35% | 0% | 44% | 69* | -11% | 91*
CC1Cc2ccccc2N1S(=O)(=O)c1cccc(C(=O)N2Cc3ccccc3CC2C(N)=O)c1 (stereo not drawn) | 13µM* | -13% | ? | . | . | .
Oc1nc(Nc2cccc(Cl)c2)sc1/C=C1\C=Nc2ccccc21 | ? | -6% | -11% | -2 | 4% | -5
Cc1ccc(NC(=O)Cc2nnc(SCC(=O)Nc3ccc(N4CCOCC4)cc3)n2C)cc1 | -1% | -24% | 15% | -1 | -2% | -9
O=[N+]([O-])c1cc(-c2nc(-c3ccncc3)no2)ccc1Cl | 4% | 2% | -8% | -3 | -15% | -11
CCc1ccc(NC(=O)Cn2nnc(C(=O)Nc3cc(C)ccc3OC)c2N)cc1 | . | 14% | . | . | . | .
CCCc1ccc2oc(C(=O)N3CCC[C@H]3CO)c(C)c2c1 | ? | 8% | 91% | 41* | -36% | 29*
Cc1ncsc1CCOC(=O)c1ccc([N+](=O)[O-])cc1 | 9% | -4% | 23% | 25* | -11% | 41*
CN(C)CCCOC(=O)c1sc2ccccc2c1Cl | 90% | 2% | 20% | 39* | 1% | 59*
C=CC[n+]1c(C)csc1Nc1ccc(C(=O)O)cc1 | 0% | 4% | -5% | 7 | . | -5
O=C(Cc1cn2ccsc2n1)OCc1nc2ccccc2s1 | 0% | 3% | 6% | 18 | -10% | 11
COc1ccc(-c2[nH]ncc2CN2CCCCCCC2)c(OC)c1 | ? | -12% | -31% | -3 | 3% | -10
CC(C)(C)C1CCC(OC(=O)C[N+]2(C)CCCC2)CC1 (stereo not drawn) | 71% | 5% | ? | -5 | . | 12
CCOC(=O)c1c(C)n(CC(O)CN(CC)CC)c2cc(Br)c(OC)cc12 (stereo not drawn) | 15µM* | 10% | ? | 1 | . | -16
CCCN1C(=O)/C(=C2\SC(N3CCCCC3)=NC2=O)c2ccccc21 | ? | 5% | ? | 46* | -103% | 68*
CN(C)CCNc1oc(-c2cccc(Cl)c2)nc1C#N | 20% | 7% | . | -3 | 1% | -5
CCc1ccc(C2CC(c3ccccc3)Nc3nc(N)nn32)cc1 (stereo not drawn) | 1.9µM* | 16% | 9% | 5 | 5% | 18
